Each structure is given as a SMILES string. Inconclusive results are not listed. Calls of active or inactive are those of the source. Calls come from the whole dose curve; as a rule, active = well fitted curve in the direction sought with a large enough effect; inconclusive = small, poorly fitted or top-dose-only effect, or another doubt; inactive = no such curve, though single readings can be large; an effect the other way counts as inactive or inconclusive.

Test [1] in a line: qHTS of pediatric cancer cell lines to identify multiple opportunities for drug repurposing: Primary screen for MG 63 (6-TG R) cells (AID 1347105). Note: nearly all actives have a fitted effect of over 50% in size. The gist of the method:
(§1)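 Quantitative HTS format: each compound titrated (MIPE 11 points from 0.78 nM, NPC 8 points from 0.59 nM) onto cells plated 5 hours earlier. After 48 h at 37 degrees C, CellTiter-Glo luminescence was recorded.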

Test [2] is described as follows: qHTS of pediatric cancer cell lines to identify multiple opportunities for drug repurposing: Primary screen for control Hh wild type fibroblast cells (AID 1347106).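 Note: series mostly up to about 46 µM; a drop in luminescence marks cytotoxicity and a rise apparent proliferation; nearly all actives have a fitted effect of over 55% in size.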 The gist of the method: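 Viability after 48 h compound treatment at 37C, 500-1,000 cells/well, read as ATP luminescence with CellTiter-Glo. Primary screens used 11-point (MIPE, 0.78 nM-46 µM) or 8-point (NPC, 0.59 nM-46 µM) final concentrations; follow-up screens used 11-point dilutions.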

The nature of test [3]: qHTS of pediatric cancer cell lines to identify multiple opportunities for drug repurposing: Primary screen for Rh30 cells (AID 1347107). Note: series mostly up to about 46 µM; nearly all actives have a fitted effect of over 75% in size. The gist of the method:
(§2)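 Cells (500-1,000/well) rested 5 h, then received compounds for 48 h; metabolically active cells were measured by CellTiter-Glo luminescence. Final concentrations spanned up to 46 µM (MIPE, 11-point) or 0.59 nM-46 µM (NPC, 8-point) in primary screens, 11-point in follow-ups.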

Test [4] in a line: qHTS of pediatric cancer cell lines to identify multiple opportunities for drug repurposing: Primary screen for Rh41 cells (AID 1347108).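 Note: series mostly up to about 46 µM; luminescence drop marks cytotoxic hits; nearly all actives have a fitted effect of over 70% in size.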 The gist of the method: as §1
Test [5] can be described thus: qHTS of pediatric cancer cell lines to identify multiple opportunities for drug repurposing: Confirmatory screen for NB1643 cells (AID 1347109). Note: nearly all actives have a fitted effect of over 45% in size. The essentials:
as §2

Test [6] in a line: qHTS of pediatric cancer cell lines to identify multiple opportunities for drug repurposing: Confirmatory screen for A673 cells (AID 1347110).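 Note: potency is the fitted concentration of half-maximal effect; cells exposed to compound for 48 h before the viability read; nearly all actives have a fitted effect of over 65% in size.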 The gist of the method:
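Concentration-response curves came straight from titrations: 11 points (0.78 nM to 46 µM) for MIPE and several concentrations (0.59 nM to 46 µM) for NPC in primary, 11 points in follow-up. Readout: ATP luminescence at 48 h.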

Test [7] is described as follows: qHTS of pediatric cancer cell lines to identify multiple opportunities for drug repurposing: Confirmatory screen for SK-N-MC cells (AID 1347111).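 Note: potency is the fitted concentration of half-maximal effect; cells exposed to compound for 48 h before the readout; nearly all actives have a fitted effect of over 70% in size.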 The note with it: SK-N-MC cell viability. The gist of the method: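 Seed 500-1,000 cells/well; rest 5 h at 37 degrees C. Pin-transfer compounds, 11-point titration. Incubate 48 h. Add CellTiter-Glo, 15 min RT, read luminescence.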

The nature of test [8]: qHTS of pediatric cancer cell lines to identify multiple opportunities for drug repurposing: Confirmatory screen for BT-12 cells (AID 1347112). Note: nearly all actives have a fitted effect of over 55% in size. The essentials: as §2
Test [9] can be described thus: qHTS of pediatric cancer cell lines to identify multiple opportunities for drug repurposing: Confirmatory screen for LAN-5 cells (AID 1347113). Note: nearly all actives have a fitted effect of over 65% in size. The gist of the method:
as §2

A short description of test [10]: qHTS of pediatric cancer cell lines to identify multiple opportunities for drug repurposing: Confirmatory screen for DAOY cells (AID 1347114). Note: nearly all actives have a fitted effect of over 65% in size. The gist of the method:
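Viability measured as metabolically active cells via CellTiter-Glo luminescence following 48 hours of compound exposure, 11-point dilutions in confirmatory testing. 500-1,000 cells/well plated 5 hours before dosing; controls were DMSO and 2.3 µM bortezomib.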

The nature of test [11]: qHTS of pediatric cancer cell lines to identify multiple opportunities for drug repurposing: Confirmatory screen for NB-EBc1 cells (AID 1347115).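 Note: cells exposed to compound for 48 h before the viability read; nearly all actives have a fitted effect of over 45% in size.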 The gist of the method: as §2
The nature of test [12]: qHTS of pediatric cancer cell lines to identify multiple opportunities for drug repurposing: Confirmatory screen for BT-37 cells (AID 1347117). Note: nearly all actives have a fitted effect of over 55% in size. The gist of the method:
as §2

The nature of test [13]: qHTS of pediatric cancer cell lines to identify multiple opportunities for drug repurposing: Confirmatory screen for TC32 cells (AID 1347118).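 Note: potency is the fitted concentration of half-maximal effect; cells exposed to compound for 48 h before the read; nearly all actives have a fitted effect of over 65% in size.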 Particulars: TC32 Ewing sarcoma cells viability qHTS. The gist of the method:
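TC32 cells, 500-1,000/well in growth medium, compound-treated 48 h at 37 °C; viability from CellTiter-Glo luminescence. Primary screen: MIPE 11-point (0.78 nM–46 µM final), NPC 8-point (0.59 nM–46 µM final); confirmatory at 11-point dilutions.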

Test [14] in a line: qHTS of pediatric cancer cell lines to identify multiple opportunities for drug repurposing: Confirmatory screen for control Hh wild type fibroblast cells (AID 1347121). Note: nearly all actives have a fitted effect of over 70% in size. The gist of the method: as §2
The nature of test [15]: qHTS of pediatric cancer cell lines to identify multiple opportunities for drug repurposing: Confirmatory screen for U-2 OS cells (AID 1347122). Note: nearly all actives have a fitted effect of over 65% in size. The gist of the method:
as §2

Test [16] can be described thus: qHTS of pediatric cancer cell lines to identify multiple opportunities for drug repurposing: Confirmatory screen for Rh41 cells (AID 1347123).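 Note: 48 h compound exposure; nearly all actives have a fitted effect of over 60% in size.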 The essentials: as §2
The nature of test [17]: qHTS of pediatric cancer cell lines to identify multiple opportunities for drug repurposing: Confirmatory screen for RD cells (AID 1347124). The gist of the method: as §2
The nature of test [18]: qHTS of pediatric cancer cell lines to identify multiple opportunities for drug repurposing: Confirmatory screen for Rh18 cells (AID 1347125). Note: nearly all actives have a fitted effect of over 55% in size. The gist of the method:
as §2

With `O=C(O)CCCCC1CCSS1` (configuration not stated), the result in test [1], in [2], in [3] and in test [4] was inactive.
`C[C@@H]1CCC[C@H](C)N1`: the compound was classed as inactive in [1], in test [2], in [3] and in test [4].
In the case of `C1CCN2C[C@@H]3C[C@@H](CN4CCCC[C@@H]34)[C@H]2C1`, the compound was classed as inactive in test [1], in test [2], in [3] and in test [4].
As for `O=S1(=O)OC(c2ccc(O)cc2)(c2ccc(O)cc2)c2ccccc21`, the call in [1], in [2], in [3] and in [4] was inactive.
`CC(=O)NS(=O)(=O)c1ccc(N)cc1`: the call in [1], in [2], in test [3] and in test [4] was inactive.
Regarding `CC[N+](C)(CC)CCOC(=O)C1c2ccccc2Oc2ccccc21`, the call in test [1], in [2], in [3] and in [4] was inactive.
On to `NS(=O)(=O)c1ccc(NC(=O)CCC(=O)O)cc1`, for which the outcome in [1], in test [2], in test [3] and in [4] was inactive.
Consider `Cc1cc(NC(=O)C2=C(O)c3ccccc3S(=O)(=O)N2C)no1`, for which the compound was called inactive in test [1], in [2], in test [3] and in [4].
For the compound `COc1ccccc1OCC(O)CO` (configuration not stated), the call in test [1], in [2], in test [3] and in [4] was inactive.
Take `CC1(C)S[C@@H]2[C@H](N=CN3CCCCCC3)C(=O)N2[C@H]1C(=O)O`: the compound was classed as inactive in [1], in [2], in test [3] and in test [4].
On to `OC(CCN1CCCC1)(c1ccccc1)C1CCCCC1` (configuration not stated), for which the outcome in test [1], in [2], in test [3] and in test [4] was inactive.
As for `O=C(Cn1ccnc1[N+](=O)[O-])NCc1ccccc1`, the compound was called inactive in [1], in test [2], in [3], in test [4], in test [8] and in [10]. Besides, the compound was classed as inactive in [11], in test [14] and in test [15]. The Potency entry in [5], in test [9], in [12], in [16], in test [17] and in test [18] was “inactive” in each case. In addition, the Potency in [6] was 1170 nM (active); in test [7], 2930 nM (active); in test [13], 1850 nM (active).

(Values after PubChem BioAssay (NCATS).)
